{"source": "ChEMBL document CHEMBL3988442", "about": "“University of Dundee, Small-Polar-MMV Screening Library” (2021)", "note": "Out of some 48,000 compounds screened, about 13,000 (27%) showed an effect of 50% or more. This is one part of the list."}
{"tested_on": "Wolbachia pipientis", "assay": "Anti-Wolbachia Cell-Based Screen", "type": "functional", "set-up": "scale not given: in the data most compounds retested in dose-response had high values", "settings": "5 µM", "units": {"Percent Effect": "%"}}
{"smiles": "CC(c1nc(C2CC2)no1)N1CCN(Cc2cccc(C#N)c2)CC1", "note": "(stereo not given)", "Percent Effect": -8.29}
{"smiles": "COCCN1CC[C@H](O)[C@@H]1Cc1ccccc1.O=C(O)C(F)(F)F", "Percent Effect": -7.454}
{"smiles": "COCc1ccc(C(=O)N2CCCN(Cc3ccc(F)cc3)CC2)s1", "Percent Effect": 2.247}
{"smiles": "Cc1cc(C)n(CCC(=O)N2CCCCC2c2nccs2)n1", "note": "(stereo not given)", "Percent Effect": 97.13}
{"smiles": "COCC(=O)Nc1ccc(-c2noc([C@@H]3CCCN3CC(C)C)n2)cn1", "Percent Effect": 49.09}
{"smiles": "CCc1cc(NCCNC(C)=O)nc(N2CCOCC2)n1", "Percent Effect": -17.29}
{"smiles": "Cl.c1csc(-c2noc(C3CCCNC3)n2)c1", "note": "(stereo not given)", "Percent Effect": 100.6}
{"smiles": "N#CC1(NC(=O)c2nccc3ccccc23)CCC1", "Percent Effect": 2.644}
{"smiles": "COc1cc(NC(=O)NCCO)ccc1N1CCOC1=O", "Percent Effect": -1.059}
{"smiles": "Cc1cc(S(=O)(=O)NCC[S+](C)[O-])c(F)cc1F", "note": "(stereo not given)", "Percent Effect": 90.6}
{"smiles": "CN1CCC(Oc2ccc(-n3ccnc3-c3nccn3C)cc2)CC1", "Percent Effect": 110.4}
{"smiles": "CC(C)[C@@H]1CN(C(=O)NCc2ccco2)C[C@H]1N(C)C", "Percent Effect": -15.37}
{"smiles": "CN(C)c1ccc(NC(=O)c2cccc(N(C)C)c2)nc1", "Percent Effect": -10.74}
{"smiles": "COc1ccc(S(=O)(=O)NC(=O)COC2CCCCC2)cc1C", "Percent Effect": 99.33}
{"smiles": "Cn1cccc1C(=O)NCc1cnc2n1CCN(C(=O)N1CCCC1)C2", "Percent Effect": 10.49}
{"smiles": "Cc1nc(C(=O)N2CCCC2c2cncc(CN3CCCC3)n2)co1", "note": "(stereo not given)", "Percent Effect": 62.39}
{"smiles": "CN(C)c1nccnc1C1CCCN(c2cnccn2)C1", "note": "(stereo not given)", "Percent Effect": 115.4}
{"smiles": "CCNC(=O)[C@@H]1CCCN1C(=O)c1cccc(CCC(C)(C)O)c1", "Percent Effect": 104.5}
{"smiles": "CCCC1(CO)CCCN(Cc2nccs2)C1", "note": "(stereo not given)", "Percent Effect": -16.5}
{"smiles": "CNCCNc1nccc(-c2cn(C)nc2C)n1", "Percent Effect": 0.09563}
{"smiles": "O=C(c1cnc(O)c(Cl)c1)N1CCCC(c2nccs2)C1", "note": "(stereo not given)", "Percent Effect": 105}
{"smiles": "O=C(c1c[nH]nc1-c1cccc(F)c1)N1CCNC(c2ccccc2)C1", "note": "(stereo not given)", "Percent Effect": 39.59}
{"smiles": "Cc1nc(=O)c2ccccc2n1C1=CCN(CC(=O)N2CCCC2)CC1", "Percent Effect": 121.3}
{"smiles": "CN(C)C(=O)C1(CCCc2ccncc2)CCCN1", "note": "(stereo not given)", "Percent Effect": -8.359}
{"smiles": "O=C(NC1CCCOc2cc(Cl)ccc21)c1ccc(=O)[nH]n1", "note": "(stereo not given)", "Percent Effect": 103.9}
{"smiles": "CN1N=C(C(=O)N2CCN(c3ncccn3)CC2)CCC1=O", "Percent Effect": 16.67}
{"smiles": "CC(C)(C)c1noc(CCCC(=O)N2CCNC(=O)CC2)n1", "Percent Effect": -18.62}
{"smiles": "Cc1cnn(Cc2cc(F)ccc2F)c1NC(=O)NC1CC1", "Percent Effect": -2.224}
{"smiles": "CCc1cnc(CN2CCC(N(C)Cc3noc(C)n3)C2)o1", "note": "(stereo not given)", "Percent Effect": 97.22}
{"smiles": "Cc1cncc(C2CCCN2CC(N)=O)n1", "note": "(stereo not given)", "Percent Effect": 143.4}
{"smiles": "Cc1ccc(S(=O)(=O)N2CCC(Cn3cc(C(C)(C)N)nn3)CC2)s1", "Percent Effect": -17.3}
{"smiles": "Cc1nn(C)c(C)c1C1CCCN1Cc1nc(-c2cccs2)no1", "note": "(stereo not given)", "Percent Effect": 66.61}
{"smiles": "O=C(c1ccc2[nH]ccc2c1)N1CCCCC1c1nc[nH]n1", "note": "(stereo not given)", "Percent Effect": 5.747}
{"smiles": "CC(C)OC(=O)CN1N=C(C(=O)N2CCCC2)S(=O)(=O)c2ccccc21", "Percent Effect": 15.65}
{"smiles": "CCOc1cccnc1C(=O)N1CCC(c2ccccc2OC)C1", "note": "(stereo not given)", "Percent Effect": -1.787}
{"smiles": "Cc1cnn(CC2CCCN2c2ncnc3c2CCC3)c1", "note": "(stereo not given)", "Percent Effect": 7.449}
{"smiles": "Cc1cccc(-n2cc(CN3CCN(C)[C@@H]4CS(=O)(=O)C[C@@H]43)cn2)c1", "Percent Effect": -4.421}
{"smiles": "Cc1cc(=O)n(CC(=O)Nc2cccc(Cl)c2)nc1C", "Percent Effect": -4.372}
{"smiles": "Cc1ccc(S(=O)(=O)NCc2cnn(C)c2)c(F)c1", "Percent Effect": 1.109}
{"smiles": "CC(c1nc(C2CC2)no1)N(C)Cc1ccc2c(c1)OCCO2", "note": "(stereo not given)", "Percent Effect": 0.3167}
{"smiles": "CN(C)CCn1c([C@H]2CCCO2)cc2cccnc21", "Percent Effect": 104.2}
{"smiles": "COc1ccc(-c2n[nH]cc2CN(C)CCCN2CCOCC2)c(F)c1", "Percent Effect": 4.429}
{"smiles": "CCOCc1ncn2c1CN(S(=O)(=O)c1cccc(C)c1)CC2", "Percent Effect": -2.947}
{"smiles": "CC(C)c1nc(CN(C)C(=O)CCNC(=O)c2ccccc2F)no1", "Percent Effect": -5.471}
{"smiles": "O=C(O)C(F)(F)F.O=C(c1cnccn1)N1CCOCC2(CCN(C3CCOCC3)C2)C1", "note": "(stereo not given)", "Percent Effect": 8.846}
{"smiles": "CCOC(=O)c1ccc(NC(=O)c2c(O)nc3c(c2O)CCCC3)cc1", "Percent Effect": 115.5}
{"smiles": "CCn1c(C2CCCN(S(=O)(=O)C3CC3)C2)nn(CCN(C)C)c1=O", "note": "(stereo not given)", "Percent Effect": 1.006}
{"smiles": "COC(=O)c1ccc(N(C)C2CCC2)nn1", "Percent Effect": -14.02}
{"smiles": "Cc1ccc(C(=O)N2C[C@@H]3CC[C@H](C2)N(Cc2ccccc2)C3)cn1", "Percent Effect": 101.3}
{"smiles": "CCCN(CCOC)c1nc(C)nc2sccc12", "Percent Effect": -21.15}
{"smiles": "O=C(Cc1ccccn1)N1CCN(C(=O)c2cccc3[nH]ncc23)CC1", "Percent Effect": 0.8571}
{"smiles": "COCCN1CCC(CN(Cc2ccncc2)C2CCCCC2)CC1", "Percent Effect": -7.976}
{"smiles": "CCCN1CCc2c(C(=O)N(C)Cc3ccccn3)nn(C)c2C1.O=C(O)C(F)(F)F.O=C(O)C(F)(F)F.O=C(O)C(F)(F)F", "Percent Effect": 5.255}
{"smiles": "CCCn1ncnc1C(C)NC(=O)C1CCN(C(=O)C2CC2)CC1", "note": "(stereo not given)", "Percent Effect": -8.242}
{"smiles": "COCCN1C[C@@H]2CCCO[C@@H]2[C@H](NC(=O)c2cnccn2)C1.O=C(O)C(F)(F)F", "Percent Effect": -16.42}
{"smiles": "CCNC(=O)N1CC[C@@H](CC(=O)O)[C@@H](CC2=NCCc3ccccc32)C1", "Percent Effect": 7.982}
{"smiles": "CC(C)N1CCCC(N2CCOC3(CCCC3)C2)C1=O", "note": "(stereo not given)", "Percent Effect": -1.206}
{"smiles": "CO[C@@H]1CCN(c2ncccn2)[C@H]1Cc1ccccc1", "Percent Effect": -5.923}
{"smiles": "Cn1nc(C2CN(C(=O)c3cccnc3)C2)c2nccnc21", "Percent Effect": 106.4}
{"smiles": "C=C(C)CN(CC)S(=O)(=O)c1ccccc1C#N", "Percent Effect": -2.977}
{"smiles": "Cc1noc(C)c1C(=O)N1Cc2ncn(C)c2C(COCC(C)C)C1.O=C(O)C(F)(F)F", "note": "(stereo not given)", "Percent Effect": 115.1}
{"smiles": "Cc1nc(-c2ccc(CC(=O)N3CCN(C(=O)C4CC4)CC3)cc2)cs1", "Percent Effect": 16.03}
{"smiles": "CN(C)C[C@H]1C[C@@H](CO)CN(C(=O)c2cc(=O)[nH]c3cc(F)ccc23)C1", "Percent Effect": -10.33}
{"smiles": "CC(C)(C)c1cn2nc(N3CCCC(Cn4cncn4)C3)sc2n1", "note": "(stereo not given)", "Percent Effect": 16.07}
{"smiles": "CN1CCN(C(=O)c2n[nH]c3c2CN(Cc2nccs2)CC3)CC1", "Percent Effect": -8.434}
